{"source": "ChEMBL document CHEMBL1201862", "about": "“PubChem BioAssay data set” (2004)", "note": "Among all 400,000 compounds or so, about 2,100 (0.53%) were called active. About 14% were inconclusive and are not listed. No rule for the calls is given here. The entries come from a sample that favours actives as a whole."}
{"target": "Ataxin-2 (Homo sapiens) (UniProt Q99700)", "sequence (Q99700 whole entry)": "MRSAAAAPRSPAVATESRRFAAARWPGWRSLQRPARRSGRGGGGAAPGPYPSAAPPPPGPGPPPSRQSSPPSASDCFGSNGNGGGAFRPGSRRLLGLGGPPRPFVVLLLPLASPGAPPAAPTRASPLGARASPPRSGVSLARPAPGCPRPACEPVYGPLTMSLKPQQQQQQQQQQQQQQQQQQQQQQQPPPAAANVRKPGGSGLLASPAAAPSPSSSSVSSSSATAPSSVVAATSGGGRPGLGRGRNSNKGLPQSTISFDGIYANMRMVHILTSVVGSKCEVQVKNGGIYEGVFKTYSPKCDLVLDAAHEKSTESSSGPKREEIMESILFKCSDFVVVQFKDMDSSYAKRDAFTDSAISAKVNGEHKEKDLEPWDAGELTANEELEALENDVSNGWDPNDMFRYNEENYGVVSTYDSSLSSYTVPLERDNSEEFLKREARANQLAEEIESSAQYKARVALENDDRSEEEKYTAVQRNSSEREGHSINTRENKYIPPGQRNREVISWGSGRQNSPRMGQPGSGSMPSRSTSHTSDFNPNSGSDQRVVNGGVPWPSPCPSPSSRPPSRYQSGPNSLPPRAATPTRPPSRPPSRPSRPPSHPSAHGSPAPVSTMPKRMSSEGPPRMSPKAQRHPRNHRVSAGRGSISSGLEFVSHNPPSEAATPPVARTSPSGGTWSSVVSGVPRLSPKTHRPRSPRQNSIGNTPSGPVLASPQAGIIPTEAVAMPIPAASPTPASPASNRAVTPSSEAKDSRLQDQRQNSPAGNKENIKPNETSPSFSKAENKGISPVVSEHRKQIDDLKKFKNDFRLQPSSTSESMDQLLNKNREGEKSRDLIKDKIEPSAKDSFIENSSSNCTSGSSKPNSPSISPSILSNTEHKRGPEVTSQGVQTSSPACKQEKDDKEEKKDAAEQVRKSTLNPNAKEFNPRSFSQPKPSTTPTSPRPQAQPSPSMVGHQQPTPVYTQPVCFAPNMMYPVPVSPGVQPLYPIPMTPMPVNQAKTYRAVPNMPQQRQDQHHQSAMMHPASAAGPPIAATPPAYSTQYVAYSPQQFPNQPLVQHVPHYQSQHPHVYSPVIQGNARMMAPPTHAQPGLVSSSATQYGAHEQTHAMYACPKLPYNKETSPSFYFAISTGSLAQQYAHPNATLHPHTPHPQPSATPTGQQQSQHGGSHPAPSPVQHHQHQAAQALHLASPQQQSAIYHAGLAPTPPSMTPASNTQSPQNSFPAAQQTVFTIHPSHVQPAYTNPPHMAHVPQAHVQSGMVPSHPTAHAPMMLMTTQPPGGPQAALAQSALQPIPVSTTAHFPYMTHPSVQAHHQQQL", "experiment": "qHTS for Inhibitors of ATXN expression.", "type": "functional"}
{"smiles": "CCOC(=O)CCc1c(C)c2cc3c(c(C)c2oc1=O)OCN(CCc1ccccc1OC)C3", "Potency": "inactive"}
{"smiles": "Cc1ccc(NC(=O)CSc2nc3nc(O)cc(O)c3s2)c(Br)c1", "Potency": "inactive"}
{"smiles": "COc1cccc(-c2c(C#N)c(O)nc3c2-c2ccc(OC)cc2CC3)c1", "Potency": "inactive"}
{"smiles": "O=C(C1=NN(c2ccccc2)C2C(=O)N(c3cccc(Cl)c3)C(=O)C12)c1ccccc1", "note": "(centres undefined)", "Potency": "inactive"}
{"smiles": "Nc1nc(Sc2ccc([N+](=O)[O-])c3nonc23)c2nc[nH]c2n1", "Potency": "22.4 µM (active)"}
{"smiles": "COc1ccc(C(=O)Nc2nc3n(n2)C(c2ccccc2)C=C(c2ccccc2)N3)cc1", "note": "(centres undefined)", "Potency": "inactive"}
{"smiles": "CCc1ccc(NC(=O)CCNS(=O)(=O)c2cccs2)cc1", "Potency": "inactive"}
{"smiles": "CC(/C=C/C=C/c1ccccc1)=N\\NC(=O)c1cccnc1", "Potency": "inactive"}
{"smiles": "COC(=O)C1=C(C)N(Cc2ccccc2)C(NCc2cc(OC)c(OC)c(OC)c2)=N[C@H]1c1ccc(Br)cc1", "Potency": "35.5 µM (active)"}
{"smiles": "O=C(OCc1ccccc1)N1CCc2ccccc21", "Potency": "inactive"}
{"smiles": "Cc1cccc(NC(=S)N(CCCN2CCCC2)Cc2cccn2Cc2ccc(Cl)cc2)c1", "Potency": "25.1 µM (active)"}
{"smiles": "O=C(CN1C(=O)NC2(CCOc3ccccc32)C1=O)Nc1ccc(F)c(F)c1F", "note": "(centres undefined)", "Potency": "inactive"}
{"smiles": "COc1ccc(CN2C(=O)/C(=C\\NNC(=O)c3cccnc3)c3ccccc3C2=O)cc1", "Potency": "inactive"}
{"smiles": "COC(=O)c1scc(C)c1NC(=O)c1ccc(Cl)cc1", "Potency": "inactive"}
{"smiles": "CCN1CCC(O)(/C=C/c2ccc(C(C)C)cc2)C(C(=O)/C=C/c2ccc(C(C)C)cc2)C1", "note": "(centres undefined)", "Potency": "25.1 µM (active)"}
{"smiles": "COc1cccc(Nc2nc(C(N)Cc3ccc(C(F)(F)F)cc3)cs2)n1", "note": "(centres undefined)", "Potency": "31.6 µM (active)"}
{"smiles": "CC(C)C(=O)Nc1ccc(C(=O)N/N=C/c2cc(Br)cc(Br)c2O)cc1", "Potency": "inactive"}
{"smiles": "Cc1ccc(-c2nc3cc(Br)cnc3nc2-c2ccc(C)cc2)cc1", "Potency": "inactive"}
{"smiles": "Cc1cccc(N2C(=O)c3cccc4c(N(C)CCO)ccc(c34)C2=O)c1", "Potency": "inactive"}
{"smiles": "Cc1cc(S(=O)(=O)Nc2cccc(-c3ccc(N4CCOCC4)nn3)c2)c(C)cc1Cl", "Potency": "39.8 µM (active)"}
{"smiles": "CCOC(=O)N1CCc2[nH]c3ccc(C)cc3c2C1", "Potency": "inactive"}
{"smiles": "CN1c2ccccc2Oc2nnc(Cl)cc21", "Potency": "inactive"}
{"smiles": "Cc1ccc2[nH]c(CSc3nc(C)ccc3C#N)nc2c1", "Potency": "inactive"}
{"smiles": "CCc1cccc(CC)c1NC(=O)/C(C#N)=C/c1ccccc1C(F)(F)F", "Potency": "39.8 µM (active)"}
{"smiles": "N=c1c(C(=O)NC2CCCCC2)cc2c(=O)n3ccccc3nc2n1Cc1ccccc1", "Potency": "inactive"}
{"smiles": "Cc1ccc(Nc2ncc(C(=O)N3CCN(c4ccc(F)cc4)CC3)c3ccccc23)cc1Cl", "Potency": "inactive"}
{"smiles": "Cc1cccn2c(=O)c3cc(C(=O)NCC4CCCO4)c(=N)n(C4CCCCC4)c3nc12", "note": "(centres undefined)", "Potency": "inactive"}
{"smiles": "Cc1ccc(C)c(N2CCN(C(=O)CCC(=O)Nc3ccc4nc(N5CCCCC5)cc(C)c4c3)CC2)c1", "Potency": "inactive"}
{"smiles": "Cc1cc(C(=O)CCl)c(C)n1-c1cccc(S(=O)(=O)N2CCOCC2)c1", "Potency": "21.2 µM (active)"}
{"smiles": "CCCCCNCC(=O)Nc1cccc(C(=O)Nc2cccc(C(F)(F)F)c2)c1", "Potency": "26.7 µM (active)"}
{"smiles": "COc1cccc2sc3cc(NCCCN4CCOCC4)ccc3c(=O)c12", "Potency": "inactive"}
{"smiles": "COC(=O)c1c(C)oc2ccc(N(C(=O)Oc3ccccc3)S(=O)(=O)c3ccc(Cl)c([N+](=O)[O-])c3)cc12", "Potency": "35.5 µM (active)"}
{"smiles": "OC(CNCCC1C=Nc2ccccc21)Cn1c2ccc(Cl)cc2c2cc(Cl)ccc21", "note": "(centres undefined)", "Potency": "35.5 µM (active)"}
{"smiles": "C=C1C(=O)OC2CC1C(O)CC(C)=CCCC(C)=CC(O)CC2C", "note": "(centres undefined)", "Potency": "15 µM (active)"}
{"smiles": "CCc1cc(=O)oc2c(C)c3c(cc12)CN(CCc1ccccc1OC)CO3", "Potency": "inactive"}
{"smiles": "CCc1cc2c(COC(=O)c3cc(S(=O)(=O)N4CCOCC4)ccc3F)cc(=O)oc2cc1O", "Potency": "inactive"}
{"smiles": "COc1ccc2c(c1)C(=NN)c1cc(OC)ccc1-2", "Potency": "31.6 µM (active)"}
{"smiles": "COC(=O)C1=CN(Cc2cccs2)C=C(C(=O)OC)C1c1ccc(OC)cc1OC", "Potency": "inactive"}
{"smiles": "Cc1ccccc1NC(=O)c1cc2c(=O)n3cccc(C)c3nc2s1", "Potency": "inactive"}
{"smiles": "CCOc1ccccc1NC(=O)CCS(=O)(=O)c1ccc(OC)cc1", "Potency": "inactive"}
{"smiles": "COc1ccc(Nc2cnn(-c3nc4ccccc4s3)c(=O)c2Cl)cc1", "Potency": "25.1 µM (active)"}
{"smiles": "CCN(CC)CCCNC(=O)c1cc2c(-c3ccc(Cl)cc3)nn(C)c2s1", "Potency": "17.8 µM (active)"}
{"smiles": "O=C1Nc2cc(C(=O)N3CCOCC3)ccc2S/C1=C/c1ccccc1F", "Potency": "inactive"}
{"smiles": "CC(C)(C)N(NS(=O)(=O)c1ccc(F)cc1)c1ccccc1", "Potency": "inactive"}
{"smiles": "COc1cc(C2CC(c3c(C)cc(C)nc3O)=NN2c2ccccc2F)cc(OC)c1OC", "note": "(centres undefined)", "Potency": "inactive"}
{"smiles": "CC1(C)Cc2c(C#N)c(NCCO)nc(-c3ccco3)c2CO1", "Potency": "inactive"}
{"smiles": "Nc1c(C(=O)CSc2ncccn2)c(=O)[nH]c(=O)n1C1CC1", "Potency": "inactive"}
{"smiles": "CN=C(S)N1N=C(c2ccc(C)cc2)CC1c1ccc(N(C)C)cc1", "note": "(centres undefined)", "Potency": "inactive"}
{"smiles": "O=c1c2ccccc2n(CC(O)CN2CCOCC2)c2ccccc12", "note": "(centres undefined)", "Potency": "inactive"}
